The values below come from PMC5540273 (PLoS ONE, 2017).
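Also: KINOMEscan kinase panel screen.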

The test system of this assay is T1, ERK2.
T1 construct: gene MAPK1
To be noted: concentration: 1 μM, replicates: in singlicate; n = 1.
Consider `CCS(=O)(=O)c1ccc(OC)c(Nc2nccc(-c3c(-c4cccc(NC(=O)c5c(F)cccc5F)c4)nn4ncccc34)n2)c1` [GSK326180], for which the “%Inh” value is given as 5%. In the case of `COc1cc(Nc2nccc(-c3c(-c4cccc(NC(=O)c5c(F)cccc5F)c4)nn4ncccc34)n2)cc(OC)c1OC` [GSK327238] it was 15%; in that of `COc1ccc(-c2coc3ccc(-c4nnc(SCc5ccc(OC)c(C(F)(F)F)c5)o4)cc23)cc1`, 24%; in that of `Oc1cc(Nc2ccnc3cc(I)ccc23)ccc1F` [GW552771], 0%. The figure for `O=c1[nH]cc(-c2ccc(N3CCOCC3)cc2)c2sc(-c3cn[nH]c3)cc12` [GSK2276055] is 0%; for `FC(F)(F)c1ccc(/C=C/c2cncnc2Nc2ccc3[nH]c(Cc4ccccc4)nc3c2)cc1` [GW709199] it is 0%; for `Nc1ncnc2c1nc(-c1ccccc1)n2-c1ccccc1` [SKF-97293] it is 10%. In the case of `Cn1cc(-c2ccc3c(c2)CCN3C(=O)Cc2cccc(Cl)c2)c2c(N)ncnc21` [GSK2606590] it was 10%; in that of `Cc1ccc(C(=O)Nc2ccc(Nc3ccnc4cc(-c5nccs5)ccc34)cc2O)cc1.Cl` [GW494702], 0%.

For `COc1cc(Nc2ncc3c(C)nc(-c4cc5ccccc5[nH]4)n3n2)cc(OC)c1OC` [GW869516], the “%Inh” value worked out at 0%. With `COc1ccc(CNC(=O)NC2CCN(c3ccnc(Nc4ccc(F)cc4)n3)CC2)cc1` [GSK1379788], the “%Inh” value stood at 0%. For `CCn1c(-c2nonc2N)nc2c(C#CC(C)(C)O)nc(OC[C@H](N)c3ccccc3)cc21` [GSK943949], the “%Inh” value was 3%.
